# About 2,000 (36%) of roughly 5,500 compounds were called active. About 18% were inconclusive and are not listed. Some of the results follow. Values without a mark were called inactive. No stated cut-off is given here; in the data, active means normalized growth mostly below about 0.91 (no sharp cut-off); inconclusive means no clear call, values can overlap the other calls; inactive means mostly above about 0.92.
# Test: chemical genetic growth profiling, strain panel (AID 1159580);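 further: tested at 20 µM; growth read once vehicle control cultures reached saturation at 30 °C; 1 = growth at the plate median or of vehicle wells; lower values mean less growth of the strain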
# Conditions: growth OD
structure (smiles),measurement,setting,value
CC(=O)O[C@@H]1C=C[C@@]2(C)C(C[C@@H](OC(C)=O)[C@@]3(C)C4=CC(=O)O[C@@H](c5ccoc5)[C@]4(C)CCC23)C1(C)C (stereo partly specified),normalized growth,"S. cerevisiae deletion strains, locus YNL067W, strain RPL9B, hits give low values",1
same,normalized growth,"S. cerevisiae deletion strains, locus YNL071W, strain lat1, hits give low values",0.992
same,normalized growth,"S. cerevisiae deletion strains, locus YNL128W, strain TEP1, hits give low values",1
same,normalized growth,"S. cerevisiae deletion strains, locus YNL153C, strain GIM3, hits give low values",0.998
same,normalized growth,"S. cerevisiae deletion strains, locus YNL183C, strain NPR1, hits give low values",0.956
same,normalized growth,"S. cerevisiae deletion strains, locus YNL209W, strain ssb2, hits give low values",0.985
same,normalized growth,"S. cerevisiae deletion strains, locus YNL233W, strain BNI4, hits give low values",1
same,normalized growth,"S. cerevisiae deletion strains, locus YNL248C, strain rpa49, hits give low values",0.961
same,normalized growth,"S. cerevisiae deletion strains, locus YNL250W, strain rad50, hits give low values",0.065 (active)
same,normalized growth,"S. cerevisiae deletion strains, locus YNL271C, strain bni1, hits give low values",0.0603 (active)
same,normalized growth,"S. cerevisiae deletion strains, locus YNL298W, strain CLA4, hits give low values",0.0602 (active)
same,normalized growth,"S. cerevisiae deletion strains, locus YNL307C, strain MCK1, hits give low values",0.069 (active)
same,normalized growth,"S. cerevisiae deletion strains, locus YNL322C, strain KRE1 (second series), hits give low values",0.985
same,normalized growth,"S. cerevisiae deletion strains, locus YNL322C, strain KRE1, hits give low values",1.02
same,normalized growth,"S. cerevisiae deletion strains, locus YNR049C, strain mso1, hits give low values",0.975
same,normalized growth,"S. cerevisiae deletion strains, locus YNR052C, strain pop2, hits give low values",0.112 (active)
same,normalized growth,"S. cerevisiae deletion strains, locus YOL006C, strain TOP1, hits give low values",0.901
same,normalized growth,"S. cerevisiae deletion strains, locus YOL147C, strain pex11, hits give low values",0.0888 (active)
same,normalized growth,"S. cerevisiae deletion strains, locus YOR001W, strain rrp6, hits give low values",1.01
same,normalized growth,"S. cerevisiae deletion strains, locus YOR061W, strain CKA2, hits give low values",1.01
same,normalized growth,"S. cerevisiae deletion strains, locus YOR069W, strain VPS5, hits give low values",1.01
same,normalized growth,"S. cerevisiae deletion strains, locus YOR070C, strain gyp1, hits give low values",0.991
same,normalized growth,"S. cerevisiae deletion strains, locus YOR080W, strain dia2, hits give low values",0.984
same,normalized growth,"S. cerevisiae deletion strains, locus YOR083W, strain WHI5, hits give low values",1
same,normalized growth,"S. cerevisiae deletion strains, locus YOR106W, strain vam3, hits give low values",0.997
same,normalized growth,"S. cerevisiae deletion strains, locus YOR136W, strain idh2, hits give low values",0.0732 (active)
same,normalized growth,"S. cerevisiae deletion strains, locus YOR144C, strain elg1, hits give low values",0.131 (active)
same,normalized growth,"S. cerevisiae deletion strains, locus YOR184W, strain ser1, hits give low values",0.0712 (active)
same,normalized growth,"S. cerevisiae deletion strains, locus YOR231W, strain MKK1, hits give low values",0.985
same,normalized growth,"S. cerevisiae deletion strains, locus YOR265W, strain rbl2, hits give low values",0.985
same,normalized growth,"S. cerevisiae deletion strains, locus YOR270C, strain vph1, hits give low values",0.885
same,normalized growth,"S. cerevisiae deletion strains, locus YOR290C, strain snf2, hits give low values",0.956
same,normalized growth,"S. cerevisiae deletion strains, locus YOR316C, strain cot1, hits give low values",0.0594 (active)
same,normalized growth,"S. cerevisiae deletion strains, locus YPL051W, strain arl3, hits give low values",0.996
same,normalized growth,"S. cerevisiae deletion strains, locus YPL055C, strain LGE1, hits give low values",0.968
same,normalized growth,"S. cerevisiae deletion strains, locus YPL078C, strain atp4, hits give low values",0.982
same,normalized growth,"S. cerevisiae deletion strains, locus YPL106C, strain sse1, hits give low values",0.975
same,normalized growth,"S. cerevisiae deletion strains, locus YPL240C, strain hsp82, hits give low values",0.993
same,normalized growth,"S. cerevisiae deletion strains, locus YPL241C, strain CIN2, hits give low values",1.01
same,normalized growth,"S. cerevisiae deletion strains, locus YPL256C, strain CLN2, hits give low values",0.948
same,normalized growth,"S. cerevisiae deletion strains, locus YPR119W, strain clb2, hits give low values",0.0629 (active)
same,normalized growth,"S. cerevisiae deletion strains, locus YPR141C, strain kar3, hits give low values",0.0773 (active)
same,normalized growth,"S. cerevisiae deletion strains, locus YPR163C, strain tif3, hits give low values",0.0691 (active)
same,normalized growth,"S. cerevisiae deletion strains, locus YPR167C, strain met16, hits give low values",0.0608 (active)
same,normalized growth,"S. cerevisiae deletion strains, strain wtn01, hits give low values",0.0601 (active)
same,normalized growth,"S. cerevisiae strains, strain wild type, hits give low values",1.02
